According to publication PMC7862700, “An all-to-all approach to the identification of sequence-specific readers for epigenetic DNA modifications on cytosine”:

What was measured:
Experiment in all cases: DAPPL (digital affinity profiling via proximity ligation, sequencing); 10 mM Tris-HCl pH 7.5, 50 mM NaCl, 1 mM DTT, 4% glycerol, room temperature, 30 min; GST-TFs on glutathione beads, 16-mer random dsDNA library, 0.1% formaldehyde crosslink after washing; high values mean tight binding
Settings in all cases: protein: recombinant; tags: N-terminal GST; dsDNA, one strand shown
ERF = molecular target: T1, ERF (Homo sapiens, UniProt P50548 1-548)
T1 sequence: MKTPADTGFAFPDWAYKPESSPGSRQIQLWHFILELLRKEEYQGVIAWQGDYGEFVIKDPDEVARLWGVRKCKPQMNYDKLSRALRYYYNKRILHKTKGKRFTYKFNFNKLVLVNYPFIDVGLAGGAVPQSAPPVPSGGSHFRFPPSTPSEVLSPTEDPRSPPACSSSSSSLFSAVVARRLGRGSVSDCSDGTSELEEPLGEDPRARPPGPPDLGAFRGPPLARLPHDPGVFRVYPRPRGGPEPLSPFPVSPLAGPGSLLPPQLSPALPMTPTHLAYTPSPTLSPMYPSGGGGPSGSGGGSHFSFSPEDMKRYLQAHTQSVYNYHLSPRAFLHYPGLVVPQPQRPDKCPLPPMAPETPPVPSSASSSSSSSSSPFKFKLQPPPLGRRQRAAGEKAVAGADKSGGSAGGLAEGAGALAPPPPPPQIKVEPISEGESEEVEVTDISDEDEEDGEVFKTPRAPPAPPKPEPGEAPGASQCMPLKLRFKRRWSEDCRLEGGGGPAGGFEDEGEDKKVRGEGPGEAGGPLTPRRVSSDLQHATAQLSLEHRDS
Summary of the method: (§1)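 Binding signal is defined as a hexamer's read frequency for one factor over its frequency for the tag-only sample. To obtain reads, GST-fused human transcription factors were expressed in yeast, captured on glutathione beads, barcoded with DNA and pooled with that sample. Pools met 200 nmole of a 16-mer random double-stranded DNA library in Tris/NaCl/DTT/glycerol buffer for 30 min at room temperature before washing, 0.1% formaldehyde crosslinking, proximity ligation (BsaI/T4 ligase, 1 h, 37 °C), PCR and Illumina NextSeq500 sequencing.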

ETV3L = molecular target: T2, ETV3L (Homo sapiens, UniProt Q6ZN32 1-361)
T2 sequence: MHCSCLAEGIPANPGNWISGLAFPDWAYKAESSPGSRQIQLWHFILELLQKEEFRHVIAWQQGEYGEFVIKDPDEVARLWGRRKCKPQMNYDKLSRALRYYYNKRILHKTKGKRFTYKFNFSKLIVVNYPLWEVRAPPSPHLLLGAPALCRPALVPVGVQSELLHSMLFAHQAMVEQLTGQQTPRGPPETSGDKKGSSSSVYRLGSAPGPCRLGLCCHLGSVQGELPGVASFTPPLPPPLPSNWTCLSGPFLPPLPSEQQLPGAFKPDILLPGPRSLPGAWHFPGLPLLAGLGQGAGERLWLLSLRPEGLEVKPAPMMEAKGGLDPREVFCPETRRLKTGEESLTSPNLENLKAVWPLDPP
Summary of the method: as §1

ETS2 = molecular target: T3, ETS2 (Homo sapiens, UniProt P15036 1-469)
T3 sequence: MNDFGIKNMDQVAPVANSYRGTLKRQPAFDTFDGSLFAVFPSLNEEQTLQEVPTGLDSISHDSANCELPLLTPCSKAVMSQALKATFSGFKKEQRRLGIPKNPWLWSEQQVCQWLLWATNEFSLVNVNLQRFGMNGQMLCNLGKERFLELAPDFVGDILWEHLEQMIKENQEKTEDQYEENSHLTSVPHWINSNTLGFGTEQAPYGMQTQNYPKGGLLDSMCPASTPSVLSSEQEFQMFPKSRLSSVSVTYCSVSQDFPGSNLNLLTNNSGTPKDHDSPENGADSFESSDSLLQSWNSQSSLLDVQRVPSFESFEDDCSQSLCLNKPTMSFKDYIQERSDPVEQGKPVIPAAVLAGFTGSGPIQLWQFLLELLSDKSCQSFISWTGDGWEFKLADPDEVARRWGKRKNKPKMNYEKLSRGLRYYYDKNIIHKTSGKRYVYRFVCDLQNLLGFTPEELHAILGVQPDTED
Summary of the method: as §1

SPDEF = molecular target: T4, SPDEF (Homo sapiens, UniProt O95238 1-335)
T4 sequence: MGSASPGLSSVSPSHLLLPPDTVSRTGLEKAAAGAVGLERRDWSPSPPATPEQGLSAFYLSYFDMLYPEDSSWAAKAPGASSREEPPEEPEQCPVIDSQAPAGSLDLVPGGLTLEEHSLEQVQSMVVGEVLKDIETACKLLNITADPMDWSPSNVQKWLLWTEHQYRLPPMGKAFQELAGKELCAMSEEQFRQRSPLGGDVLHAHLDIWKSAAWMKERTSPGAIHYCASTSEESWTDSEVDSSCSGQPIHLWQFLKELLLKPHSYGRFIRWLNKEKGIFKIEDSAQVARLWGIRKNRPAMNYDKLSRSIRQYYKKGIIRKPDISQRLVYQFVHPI
Summary of the method: as §1

ETV7 = molecular target: T5, ETV7 (Homo sapiens, UniProt Q9Y603 1-341)
T5 sequence: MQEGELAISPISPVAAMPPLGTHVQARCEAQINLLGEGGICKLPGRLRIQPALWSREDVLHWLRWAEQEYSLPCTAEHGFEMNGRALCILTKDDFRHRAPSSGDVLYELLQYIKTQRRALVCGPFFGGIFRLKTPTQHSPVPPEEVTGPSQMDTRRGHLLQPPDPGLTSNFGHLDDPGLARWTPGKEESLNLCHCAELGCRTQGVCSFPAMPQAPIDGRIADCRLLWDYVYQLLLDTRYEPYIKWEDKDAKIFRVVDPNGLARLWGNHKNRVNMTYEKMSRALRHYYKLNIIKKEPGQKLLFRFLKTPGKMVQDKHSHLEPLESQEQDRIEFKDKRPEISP
Summary of the method: as §1

ELF5 = molecular target: T6, ELF5 (Homo sapiens, UniProt Q9UKW6-2 1-255)
T6 sequence: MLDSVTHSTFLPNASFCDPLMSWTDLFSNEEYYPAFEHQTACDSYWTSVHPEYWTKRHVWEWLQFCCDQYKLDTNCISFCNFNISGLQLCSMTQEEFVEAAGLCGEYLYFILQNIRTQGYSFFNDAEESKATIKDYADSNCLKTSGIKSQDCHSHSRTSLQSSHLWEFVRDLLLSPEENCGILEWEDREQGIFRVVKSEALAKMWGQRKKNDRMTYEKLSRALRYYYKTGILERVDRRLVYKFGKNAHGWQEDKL
Summary of the method: as §1

ETV3 = molecular target: T7, ETV3 (Homo sapiens, UniProt P41162-2 1-143)
T7 sequence: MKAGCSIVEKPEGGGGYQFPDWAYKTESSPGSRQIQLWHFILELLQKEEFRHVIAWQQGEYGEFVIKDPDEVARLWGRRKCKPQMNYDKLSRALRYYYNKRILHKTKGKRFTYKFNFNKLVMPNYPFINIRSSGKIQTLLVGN
Summary of the method: as §1

ETV6 = ETV6 (Homo sapiens, UniProt P41212 1-452)
ETV6, sequence (P41212 whole entry): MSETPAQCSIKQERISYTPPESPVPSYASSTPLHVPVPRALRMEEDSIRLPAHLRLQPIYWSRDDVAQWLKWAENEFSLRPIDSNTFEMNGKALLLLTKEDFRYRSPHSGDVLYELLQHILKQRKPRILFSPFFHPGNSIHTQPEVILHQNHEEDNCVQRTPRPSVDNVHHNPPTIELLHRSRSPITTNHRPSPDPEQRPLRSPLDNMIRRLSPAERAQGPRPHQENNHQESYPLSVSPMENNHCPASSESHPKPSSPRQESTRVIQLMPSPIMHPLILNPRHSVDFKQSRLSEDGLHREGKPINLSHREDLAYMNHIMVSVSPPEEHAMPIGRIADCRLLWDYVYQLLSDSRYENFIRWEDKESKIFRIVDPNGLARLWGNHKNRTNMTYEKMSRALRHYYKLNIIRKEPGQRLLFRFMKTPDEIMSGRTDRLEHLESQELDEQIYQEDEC
Summary of the method: as §1

| Sequence | binding signal (ERF) | binding signal (ETV3L) | binding signal (ETS2) | binding signal (SPDEF) | binding signal (ETV7) | binding signal (ELF5) | binding signal (ETV3) | binding signal (ETV6) |
| --- | --- | --- | --- | --- | --- | --- | --- | --- |
| ACCCTG | 1.04 fold enrichment (6-mer frequency, TF over GST control) | 1.05 fold enrichment (6-mer frequency, TF over GST control) | 1.01 fold enrichment (6-mer frequency, TF over GST control) | 1.03 fold enrichment (6-mer frequency, TF over GST control) | 1.04 fold enrichment (6-mer frequency, TF over GST control) | 1.03 fold enrichment (6-mer frequency, TF over GST control) | 1.13 fold enrichment (6-mer frequency, TF over GST control) | 1.07 fold enrichment (6-mer frequency, TF over GST control) |
| CCCTAA | 1.36 fold enrichment (6-mer frequency, TF over GST control) | 1.32 fold enrichment (6-mer frequency, TF over GST control) | 1.15 fold enrichment (6-mer frequency, TF over GST control) | 1.19 fold enrichment (6-mer frequency, TF over GST control) | 1.14 fold enrichment (6-mer frequency, TF over GST control) | 1.19 fold enrichment (6-mer frequency, TF over GST control) | 1.2 fold enrichment (6-mer frequency, TF over GST control) | 1.08 fold enrichment (6-mer frequency, TF over GST control) |
| TCATTA | 1.19 fold enrichment (6-mer frequency, TF over GST control) | 1.08 fold enrichment (6-mer frequency, TF over GST control) | 1.1 fold enrichment (6-mer frequency, TF over GST control) | 1.06 fold enrichment (6-mer frequency, TF over GST control) | 1.16 fold enrichment (6-mer frequency, TF over GST control) | 1.09 fold enrichment (6-mer frequency, TF over GST control) | 1.12 fold enrichment (6-mer frequency, TF over GST control) | 1.06 fold enrichment (6-mer frequency, TF over GST control) |
| GCACAT | 1.2 fold enrichment (6-mer frequency, TF over GST control) | 1.19 fold enrichment (6-mer frequency, TF over GST control) | 1.12 fold enrichment (6-mer frequency, TF over GST control) | 1.28 fold enrichment (6-mer frequency, TF over GST control) | 1.07 fold enrichment (6-mer frequency, TF over GST control) | 1.1 fold enrichment (6-mer frequency, TF over GST control) | 1.15 fold enrichment (6-mer frequency, TF over GST control) | 1.14 fold enrichment (6-mer frequency, TF over GST control) |
| CACAAC | 1.36 fold enrichment (6-mer frequency, TF over GST control) | 1.29 fold enrichment (6-mer frequency, TF over GST control) | 1.25 fold enrichment (6-mer frequency, TF over GST control) | 1.25 fold enrichment (6-mer frequency, TF over GST control) | 1.13 fold enrichment (6-mer frequency, TF over GST control) | 1.28 fold enrichment (6-mer frequency, TF over GST control) | 1.22 fold enrichment (6-mer frequency, TF over GST control) | 1.24 fold enrichment (6-mer frequency, TF over GST control) |
| GCTATG | 1.26 fold enrichment (6-mer frequency, TF over GST control) | 1.16 fold enrichment (6-mer frequency, TF over GST control) | 1.26 fold enrichment (6-mer frequency, TF over GST control) | 1.23 fold enrichment (6-mer frequency, TF over GST control) | 1.3 fold enrichment (6-mer frequency, TF over GST control) | 1.14 fold enrichment (6-mer frequency, TF over GST control) | 1.23 fold enrichment (6-mer frequency, TF over GST control) | 1.1 fold enrichment (6-mer frequency, TF over GST control) |
| CGTCCG | 1.32 fold enrichment (6-mer frequency, TF over GST control) | 1.19 fold enrichment (6-mer frequency, TF over GST control) | 1.28 fold enrichment (6-mer frequency, TF over GST control) | 1.48 fold enrichment (6-mer frequency, TF over GST control) | 1.37 fold enrichment (6-mer frequency, TF over GST control) | 1.44 fold enrichment (6-mer frequency, TF over GST control) | 1.22 fold enrichment (6-mer frequency, TF over GST control) | 1.34 fold enrichment (6-mer frequency, TF over GST control) |
| GGAAAT | 2.42 fold enrichment (6-mer frequency, TF over GST control) | 2.66 fold enrichment (6-mer frequency, TF over GST control) | 2.75 fold enrichment (6-mer frequency, TF over GST control) | 2.56 fold enrichment (6-mer frequency, TF over GST control) | 2.56 fold enrichment (6-mer frequency, TF over GST control) | 3.68 fold enrichment (6-mer frequency, TF over GST control) | 2.88 fold enrichment (6-mer frequency, TF over GST control) | 3.32 fold enrichment (6-mer frequency, TF over GST control) |
| CGACCA | 1.19 fold enrichment (6-mer frequency, TF over GST control) | 1.33 fold enrichment (6-mer frequency, TF over GST control) | 1.29 fold enrichment (6-mer frequency, TF over GST control) | 1.24 fold enrichment (6-mer frequency, TF over GST control) | 1.16 fold enrichment (6-mer frequency, TF over GST control) | 1.2 fold enrichment (6-mer frequency, TF over GST control) | 1.2 fold enrichment (6-mer frequency, TF over GST control) | 1.33 fold enrichment (6-mer frequency, TF over GST control) |
